In PubChem BioAssay AID504332 (National Center for Advancing Translational Sciences (NCATS), 2011):
Out of some 350,000 compounds screened, about 31,000 (8.9%) were called active. Another 15% or so got no clear call; they are omitted. Calls come from the whole dose curve; as a rule, active = well fitted inhibition curve with a large enough effect; inconclusive = small, poorly fitted or top-dose-only effect; inactive = no such curve, though single readings can be large or run the other way. The entries come from a sample that favours actives as a whole. Where a structure was tested more than once in an assay, its records may differ in their call.

These compounds were tested against Histone-lysine N-methyltransferase EHMT2 (Homo sapiens) (UniProt Q96KQ7) (assay: qHTS Assay for Inhibitors of Histone Lysine Methyltransferase G9a). Details: G9a H3K9 monomethylation, AlphaScreen, 2 h; series mostly up to 59 µM.
Method in brief: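 G9a (20 nM) preincubated 15 min RT with compounds, then 500 nM biotinylated H3K9 peptide and 20 uM SAM added; 2 h RT reaction. Monomethyl-H3K9 product detected by AlphaScreen with anti-H3K9me1 antibody, streptavidin donor and anti-rabbit IgG acceptor beads.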
% is set by controls: 0 for no effect and ±100 for the full control effect; potency is the fitted concentration of half-maximal effect.
Note: nearly all actives have a fitted effect of over 75% in size.

Histone-lysine N-methyltransferase EHMT2 (Homo sapiens), sequence (Q96KQ7 913-1193 limits assumed): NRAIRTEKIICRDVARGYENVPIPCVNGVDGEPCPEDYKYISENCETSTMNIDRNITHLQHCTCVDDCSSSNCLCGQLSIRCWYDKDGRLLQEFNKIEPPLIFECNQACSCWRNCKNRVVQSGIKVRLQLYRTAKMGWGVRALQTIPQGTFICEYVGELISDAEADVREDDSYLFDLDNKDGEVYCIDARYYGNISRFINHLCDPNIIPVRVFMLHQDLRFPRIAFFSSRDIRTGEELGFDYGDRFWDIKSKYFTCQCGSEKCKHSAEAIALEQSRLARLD

Potency, inactive:
CCN(CC)C(=O)CN(c1cccc([N+](=O)[O-])c1)S(=O)(=O)c1ccccc1
Cc1ccc(C)c(CN2C(=O)c3ccccc3S(=O)c3ccc(C(=O)N4CCOCC4)cc32)c1 (centres undefined)
O=C(c1ccc(CN2CCOCC2)cc1)N1CCN(c2ccccc2F)CC1
COC(=O)c1sc(N2CCN(Cc3ccccc3)CC2)nc1N
Cc1cccc2cc(CN(Cc3cccs3)C(=S)NCc3ccco3)c(=O)[nH]c12
CCc1ccccc1NC(=O)c1ccc(F)c(S(=O)(=O)NC2CCCCCC2)c1
O=C(CCN1C(=O)C2C3CCC(C3)C2C1=O)Nc1ccc(Cl)cc1Cl (centres undefined)
COc1ccc(OC)c(CCNC(=O)CCn2ccc3cc(S(=O)(=O)N4CCCC4)ccc32)c1
Cc1nn(-c2ccccc2)c(C)c1NC(=O)COC(=O)c1cc(Cl)ccc1O
CCc1nnc(SCc2nc(-c3cccc(C)c3)oc2C)c2cc3sc(C)cc3n12
O=C(N/N=C\c1cc2c(cc1Cl)OCO2)c1ccc(Br)s1
Cc1nnc(NCCO)c2ccccc12
O=C(Cn1c[n+](CC(=O)c2ccc([N+](=O)[O-])cc2)cn1)c1ccc([N+](=O)[O-])cc1
Cc1c(Cl)cccc1NC(=O)C(=O)NCCc1csc2nc(-c3ccccc3F)nn12
Fc1ccc(-n2ncc3c(Nc4ccc(Oc5ccccc5)cc4)ncnc32)cc1
NS(=O)(=O)c1ccc(CCNC(=O)CN2C(=O)c3ccccc3S2(=O)=O)cc1
CCN(CC)S(=O)(=O)c1ccc(N2CCOCC2)c(NC(=O)C2COc3ccccc3O2)c1 (centres undefined)
Cc1cccc(N2CCN(S(=O)(=O)c3ccc4[nH]c5c(c4c3)CCCCC5)CC2)c1C
CCOC(=O)c1ccc(NC(=O)Cn2c(=O)n(-c3ccc(C)cc3)c(=O)c3c2cnn3C)cc1
Cc1ccc(/C=N/NC(=O)c2sccc2OCc2ccc(F)cc2)cc1
CSc1ccccc1NC(=O)COC(=O)CCCOc1ccc(C)cc1
COc1cccc(CN2CCc3nc(SCC(=O)Nc4ccccc4)[nH]c(=O)c3C2)c1
CCOC(=O)c1c(NC(C)=O)c2c3c(sc2n1Cc1c(C)cc(C)cc1C)CCCC3
COc1cc(C(=O)NCc2cc3cc(Cl)ccc3n2C)cc(OC)c1OC
CCOC(=O)Cn1c(=O)n(C2CCCCC2)c2nc(-c3cccc(OC)c3)nc(C(N)=O)c21
O=C(CSc1nnc(-c2ccco2)o1)NCC(=O)c1ccccc1
CCC(=O)Nc1ccc(C)cc1-c1nc2ccccc2n(Cc2ccccc2)c1=O
COc1ccccc1C1/C(=C(/O)c2ccc(C)cc2)C(=O)C(=O)N1Cc1ccco1 (centres undefined)
Cc1ccc(NC(=O)c2cn3c4c(ccc(Cl)c4c2=O)OC(C)C3)cc1C (centres undefined)
CCC1=Nc2cc(C(=O)NCC(C)c3ccccc3)ccc2Sc2ccc(C)cc21 (centres undefined)
CC(C)Sc1oc(-c2cccs2)nc1S(=O)(=O)c1ccc(Cl)cc1
COc1cccc(NC(=O)CN(C)C(=O)CSCc2nc3scc(-c4cccs4)c3c(=O)[nH]2)c1
O=C(Nc1c2c(nn1-c1ccc(F)cc1)CS(=O)C2)C12CC3CC(CC(C3)C1)C2 (centres undefined)
O=C(CNCc1cccs1)Nc1cc(S(=O)(=O)N2CCCC2)ccc1Cl
CCOc1ccc(CNC(=O)c2cccc(Nc3nc4ccccc4n4nnnc34)c2)cc1OC
CC1CCCN(c2csc3ccc(F)cc3c2=O)C1 (centres undefined)
Fc1ccc(CN2CCc3nc(Nc4ccccc4)ncc3C2)cc1F
O=C(Cc1ccccc1)Nc1sc2c(c1C(=O)Nc1ccc(Br)cc1)CCC2
O=C(COC(=O)CCCN1C(=O)c2cccc3cccc(c23)C1=O)NC1CCS(=O)(=O)C1 (centres undefined)
CC(=O)c1ccc(NC(=O)c2ccc(-n3cncn3)c([N+](=O)[O-])c2)cc1
COc1ccc(CC(=O)NCC(=O)N/N=C/c2cc(Br)ccc2OC)cc1
COc1ccc(C(=O)ON=C2c3ccccc3-c3ccccc32)cc1OC
Cc1cc(C)c2oc(C(=O)Nc3ccc(S(=O)(=O)N4CCCCCC4)cc3)cc(=O)c2c1
CCOc1ccc(CCNC(=O)c2csc3c2CCCCC3)cc1
O=c1c([N+](=O)[O-])cc(C(F)(F)F)cn1Cc1cccc(Cl)c1
Cc1c(Cl)cccc1NC(=O)c1noc2c1CCCC2
CC(C)(C)c1cc(=O)n2c(nc3ccccc32)[nH]1
CNc1ccc(NC(C)=O)cc1[N+](=O)[O-]
Cc1nnc(N2CCC(C(=O)Nc3ccc(F)cc3)CC2)c2nn(-c3ccc(Cl)cc3)c(C)c12
Cc1ccccc1CN1CCN(CC(=O)NCc2ccccn2)C1=O
COc1ccc(N(CC(=O)NCCc2ccc(Cl)cc2)S(=O)(=O)c2c(C)nn(C)c2C)cc1
O=C1CN(C(=O)COc2c(Cl)cccc2Cl)c2ccccc2N1
Cc1cc([N+](=O)[O-])ccc1NC1CCCC1
CC(OC(=O)Cc1ccc(F)cc1)C(=O)N1CCc2ccccc21 (centres undefined)
Cc1cc(C)cc(NC(=O)COc2coc(CN3CCN(c4ccccc4)CC3)cc2=O)c1
CCc1ccc2oc(-c3ccc(C)c(NC(=O)/C=C/c4ccco4)c3)nc2c1
COc1cccc(OC)c1OCCN1CCN(C(=O)c2ccco2)CC1
CC(=O)N(OCc1ccc(OC(C)C)c(Cl)c1)C(C)=O
O=C(c1ccc(C(F)(F)F)cc1)C1CCCN(C(=O)c2csnn2)C1 (centres undefined)
COc1ccc(Cn2c(=O)c3oc4ccccc4c3n(CC(=O)Nc3ccc(F)cc3F)c2=O)cc1
CC1CCC(NC(=O)c2ccc(N3CCCC3=O)cc2)CC1 (centres undefined)
O=C(CN(CC1CCCO1)C(=O)CNS(=O)(=O)c1ccc(Cl)cc1)NCc1ccccc1 (centres undefined)

Potency, active:
CN(C)NC(=O)C(NC(=O)c1ccc(N)cc1)C12CC3CC(CC(C3)C1)C2 (centres undefined) 44.7 µM
O=[N+]([O-])c1ccc(S(=O)(=O)Nc2cccc(-c3ccc(N4CCCC4)nn3)c2)cc1 10 µM
N#C/C=C1\Sc2ccccc2C(=O)N1CC(=O)N1CCN(S(=O)(=O)c2ccccc2)CC1 70.8 µM
O=C(CSc1nnc(-c2cnccn2)n1Cc1ccco1)c1ccc(Cl)c(Cl)c1 50.1 µM
O=c1cc(-c2ccccc2)[nH]c2nc(Cl)ccc12 20 µM
CC(O)CN(Cc1ccc(Cl)cc1)CC(C)O (centres undefined) 14.1 µM
CCN(CC)c1cc(NC2CCCCC2)c2c3c(onc13)-c1ccccc1C2=O 7.08 µM
COc1ccc(Cc2n[nH]c(=S)n2NC(=O)Nc2ccc(C)cc2)cc1 8.91 µM
C=CCn1c(C23CC4CC(CC(C4)C2)C3)n[nH]c1=S 3.16 µM
O=[N+]([O-])/C=C/c1ccc2c(ccn2Cc2ccccc2)c1 31.6 µM
COc1ccc(Cl)cc1NC(=O)CN(C)Cc1ccc(OC)c(OC)c1 4.47 µM
CN(C)c1ccc(C2Nc3ccccc3C(=O)N2NS(=O)(=O)c2ccccc2)cc1 (centres undefined) 39.8 µM
COc1ccc(Br)cc1/C=N/Nc1ccc(Cl)c(C(=O)O)c1 14.1 µM
COC(=O)c1nc(NC(=O)c2ccc(C(C)(C)C)cc2)n[nH]1 31.6 µM
COc1ccc(-n2cnc3cc(NCc4ccco4)ccc32)cc1 44.7 µM
Cc1[nH][nH]c(=O)c1N=Nc1ccccc1 50.1 µM
COc1ccc(C(=O)NNC(=S)NC(=O)c2ccccc2)cc1 22.4 µM
Cc1cccc2sc(N(CCCN(C)C)C(=O)CCS(=O)(=O)c3ccccc3)nc12 22.4 µM

activity, negative = inhibition, inactive:
CCOC(=O)CSc1nc2c(c(=O)n(C)c(=O)n2C)n1Cc1ccccc1F 2.47% [at 102 µM]
O=c1cc(-c2ccccc2)[nH]c2nc(Cl)ccc12 48.3% [at 12.7 µM]
COc1ccccc1C(CNC(=O)c1ccc(C)c(S(=O)(=O)N2CCCCC2)c1)N(C)C (centres undefined) 24.7% [at 12.7 µM]
CC1CC(C)CN(C(=O)COC(=O)c2ccc3ncsc3c2)C1 (centres undefined) -10.9% [at 12.7 µM]
CCCN1C2CCCC1CC(NC(=O)NC13CC4CC(CC(C4)C1)C3)C2 (centres undefined) -2.35% [at 0.501 µM]
CCOC(=O)N1CCN(Cc2nc(Cc3cccc(C(F)(F)F)c3)no2)CC1 0.109% [at 102 µM]
COc1ccc(-c2cc(C(=O)NCCCN3CCCC3=O)c3ccccc3n2)cc1OC 15% [at 2.33 µM]
Cc1occc1C(=O)Nc1nnc(-c2ccncc2)s1 -37.1% [at 12.7 µM]
COc1cc2c(cc1OC)C(C(=O)Nc1cc(C)c(OC)c(C)c1)CC(=O)N2 (centres undefined) 17.9% [at 102 µM]
Nc1nc(SCC(=O)Nc2ccc(Cl)c([N+](=O)[O-])c2)n[nH]1 -3.46% [at 12.7 µM]
Cc1cc(C(=O)NNC(=O)c2ccccc2O)c(C)o1 72.2% [at 12.7 µM]
COc1ccc2oc(=O)c(C(=O)N3CCN(c4ccccc4F)CC3)cc2c1 21.4% [at 12.7 µM]
COc1ccc(C2/C(=C(/O)c3ccccc3)C(=O)C(=O)N2C)c(OC)c1 (centres undefined) -3.6% [at 0.501 µM]
O=C(C1CCC1)N1CCN(S(=O)(=O)c2ccc([N+](=O)[O-])cc2)CC1 -3.47% [at 12.7 µM]
